In PubChem BioAssay (EPA / NIEHS) one finds outcome and AC50 data, which are given here for 3 compounds.

One may read the AC50 as the midpoint of the concentration-response curve, whichever way the signal moves.

Holding throughout (conditions): mRNA level, 48 h; actives raise or lower the signal
Read-out in test [1]: BCL2L11 (gene 10018)
Put plainly: LTEA_HepaRG_BCL2L11: Life Technologies and Expression Analysis (LTEA) Assay for Bcl-2 (BCL2L11) gene using HepaRG (AID 2283473). The gist of the method:
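HepaRG, 48 h exposure, 8-pt half-log series from 100 uM in 0.5% DMSO, duplicates; qRT-PCR (Fluidigm TaqMan) for BCL2L11, housekeeping-normalized; bidirectional curve fit relative to DMSO baseline.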

Read-out in test [2]: Apolipoprotein A-V (APOA5) gene, APOA5 (gene 116519)
As to the kind of experiment: LTEA_HepaRG_APOA5: Life Technologies and Expression Analysis (LTEA) Assay for Apolipoprotein A-V (APOA5) gene using HepaRG (AID 2283474). The gist of the method: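 HepaRG, 48 h chemical exposure in serum-free induction medium, 8-pt half-log series (top 100 uM), 0.5% DMSO vehicle, duplicates. Readout: APOA5 mRNA by qRT-PCR, housekeeping-normalized; bidirectional fit vs DMSO baseline.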

Read-out in test [3]: Apoptosis regulator Bcl-2 (Homo sapiens) (UniProt P10415)
As to the kind of experiment: LTEA_HepaRG_BCL2: Life Technologies and Expression Analysis (LTEA) Assay for Bcl-2 gene using HepaRG (AID 2283475). The essentials:
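qRT-PCR of BCL2 transcript, normalized to three housekeeping genes (ACTB, GAPDH, POLR2A), after 48 h chemical exposure of HepaRG cells; concentrations top 100 uM with half-log dilutions, 0.5% DMSO vehicle, duplicates; changes up or down fitted relative to vehicle.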

Read-out in test [4]: Bcl-2 (BID) gene, BID (gene 637)
Put plainly: LTEA_HepaRG_BID: Life Technologies and Expression Analysis (LTEA) Assay for Bcl-2 (BID) gene using HepaRG (AID 2283476). The essentials:
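Duplicate 48 h treatments of HepaRG cells in serum-free induction medium spanned 100 uM downward in half-log steps, 0.5% DMSO. Transcript change quantified by qRT-PCR against three housekeeping genes, fitted up or down versus DMSO.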

Read-out in test [5]: Caspase-3 (Homo sapiens) (UniProt P42574)
Put plainly: LTEA_HepaRG_CASP3: Life Technologies and Expression Analysis (LTEA) Assay for cysteine-aspartic acid protease (CASP3) using HepaRG (AID 2283477). The gist of the method:
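HepaRG, 48 h exposure, 8 conc. (top 100 uM, half-log steps, duplicate), 0.5% DMSO vehicle; qRT-PCR of CASP3 transcript, housekeeping-normalised (ACTB/GAPDH/POLR2A); bidirectional curve fit vs DMSO baseline.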

Read-out in test [6]: Cytochrome P450 (CYP24A1), CYP24A1 (gene 1591)
Put plainly: LTEA_HepaRG_CYP24A1: Life Technologies and Expression Analysis (LTEA) Assay for Cytochrome P450 (CYP24A1) using HepaRG (AID 2283478). The gist of the method:
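qRT-PCR read-out: CYP24A1 transcript levels normalized to three housekeeping genes, bidirectional curve fits against 0.5% DMSO baseline. Human HepaRG cells treated 48 h with chemicals at eight concentrations from 100 uM in half-log steps.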

Read-out in test [7]: Cytochrome P450 (CYP1A2), CYP1A2 (gene 1544)
Put plainly: LTEA_HepaRG_CYP1A2: Life Technologies and Expression Analysis (LTEA) Assay for Cytochrome P450 (CYP1A2) using HepaRG (AID 2283479). The essentials:
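HepaRG, 48 h exposure, top 100 uM, half-log 8-pt, 0.5% DMSO vehicle, duplicates. Readout: TaqMan qRT-PCR of CYP1A2 mRNA, housekeeping-normalized (ACTB/GAPDH/POLR2A). Gain/loss fit relative to DMSO baseline.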

Read-out in test [8]: cysteine-aspartic acid protease (CASP8), CASP8 (gene 841)
As to the kind of experiment: LTEA_HepaRG_CASP8: Life Technologies and Expression Analysis (LTEA) Assay for cysteine-aspartic acid protease (CASP8) using HepaRG (AID 2283480). The essentials:
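Concentration-response in duplicate up to 100 uM (half-log steps, 0.5% DMSO) on differentiated HepaRG cultures for 48 h. Expression change of CASP8 mRNA is determined by TaqMan qRT-PCR with housekeeping-gene normalization.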

Read-out in test [9]: Cytochrome P450 (CYP2B6), CYP2B6 (gene 1555)
As to the kind of experiment: LTEA_HepaRG_CYP2B6: Life Technologies and Expression Analysis (LTEA) Assay for Cytochrome P450 (CYP2B6) using HepaRG (AID 2283481). The gist of the method:
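Read-out is CYP2B6 mRNA by TaqMan qRT-PCR, normalized to three housekeeping genes and fitted bidirectionally against 0.5% DMSO baseline. Human HepaRG cells received test chemicals for 48 h, top concentration 100 uM, half-log dilutions.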

Read-out in test [10]: Cytochrome P450 2C19 (Homo sapiens) (UniProt P33261)
Put plainly: LTEA_HepaRG_CYP2C19: Life Technologies and Expression Analysis (LTEA) Assay for CYP2C19 using HepaRG (AID 2283482). The gist of the method: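 HepaRG, 48 h chemical exposure, 8-pt half-log series from 100 uM in 0.5% DMSO, duplicates. Readout: CYP2C19 mRNA by TaqMan qRT-PCR, housekeeping-normalized. Bidirectional fit vs DMSO baseline; phenobarbital 1mM as induction control.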

Read-out in test [11]: CYP2C8 (gene 1558)
As to the kind of experiment: LTEA_HepaRG_CYP2C8: Life Technologies and Expression Analysis (LTEA) Assay for CYP2C8 using HepaRG (AID 2283483). The essentials:
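This is a transcriptional endpoint in HepaRG cultures: 48 h exposure, highest concentration 100 uM. CYP2C8 mRNA is quantified by TaqMan qRT-PCR.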

Read-out in test [12]: CYP2C9 (gene 1559)
Put plainly: LTEA_HepaRG_CYP2C9: Life Technologies and Expression Analysis (LTEA) Assay for CYP2C9 using HepaRG (AID 2283484). The gist of the method:
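Eight-point concentration-response (highest 100 uM, half-log dilutions) in HepaRG cells for 48 h; CYP2C9 expression by qRT-PCR normalized to ACTB, GAPDH, POLR2A. Bidirectional fit, DMSO baseline.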

Read-out in test [13]: CYP4A11 (gene 1579)
As to the kind of experiment: LTEA_HepaRG_CYP4A11: Life Technologies and Expression Analysis (LTEA) Assay for CYP4A11 using HepaRG (AID 2283486). The essentials: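 CYP4A11 transcript levels were quantified by TaqMan qRT-PCR after HepaRG human liver cells were treated for 48 hours with test chemicals (top 100 uM, half-log dilutions, 0.5% DMSO). Gain or loss of signal was fitted relative to DMSO.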

Read-out in test [14]: Cytochrome P450 3A4 (Homo sapiens) (UniProt P08684)
As to the kind of experiment: LTEA_HepaRG_CYP3A4: Life Technologies and Expression Analysis (LTEA) Assay for CYP3A4 using HepaRG (AID 2283487). The gist of the method: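 Differentiated HepaRG cells in serum-free induction medium exposed in duplicate for 48 h to 8 half-log concentrations up to 100 uM in 0.5% DMSO. CYP3A4 mRNA measured by qRT-PCR normalized to ACTB, GAPDH and POLR2A; bidirectional fit versus DMSO.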

Read-out in test [15]: DNA damage-inducible transcript 3 (DDIT3), DDIT3 (gene 1649)
As to the kind of experiment: LTEA_HepaRG_DDIT3: Life Technologies and Expression Analysis (LTEA) Assay for DNA damage-inducible transcript 3 (DDIT3) using HepaRG (AID 2283488). The gist of the method: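 DDIT3 transcript was quantified by qRT-PCR with ACTB/GAPDH/POLR2A normalization after 48 h chemical treatment of differentiated HepaRG cells in 0.5% DMSO. Dosing was eight-point, half-log, top 100 uM, duplicate wells. Curves fitted bidirectionally versus DMSO.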

Read-out in test [16]: Pro-epidermal growth factor (Homo sapiens) (UniProt P01133)
As to the kind of experiment: LTEA_HepaRG_EGF: Life Technologies and Expression Analysis (LTEA) Assay for Epidermal growth factor (EGF) using HepaRG (AID 2283489). The gist of the method:
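qRT-PCR readout of EGF transcript after 48 h chemical exposure of HepaRG cells; eight concentrations from 100 uM down in half-log steps, duplicate wells, 0.5% DMSO vehicle. Bidirectional curve fitting against DMSO baseline.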

Read-out in test [17]: Early growth response protein 1 (EGR1) transcription factor, EGR1 (gene 1958)
Put plainly: LTEA_HepaRG_EGR1: Life Technologies and Expression Analysis (LTEA) Assay for Early growth response protein 1 (EGR1) transcription factor using HepaRG (AID 2283490). The essentials:
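EGR1 expression change in human HepaRG after 48 h chemical exposure, assessed by housekeeping-normalized qRT-PCR; concentration-response up to 100 uM, fitted in both directions against DMSO controls.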

Read-out in test [18]: Ezrin (EZR), EZR (gene 7430)
As to the kind of experiment: LTEA_HepaRG_EZR: Life Technologies and Expression Analysis (LTEA) Assay for Ezrin (EZR) using HepaRG (AID 2283491). The gist of the method: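 Differentiated human HepaRG cells, 48 h after plating, were exposed in serum-free induction medium for 48 hours to eight half-log concentrations up to 100 uM in 0.5% DMSO. EZR mRNA was measured by TaqMan qRT-PCR, normalized to ACTB, GAPDH and POLR2A, and fitted bidirectionally against DMSO.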

Read-out in test [19]: Cytochrome P450 3A7 (Homo sapiens) (UniProt P24462)
As to the kind of experiment: LTEA_HepaRG_CYP3A7: Life Technologies and Expression Analysis (LTEA) Assay for CYP3A7 using HepaRG (AID 2283492). The essentials:
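CYP3A7 transcript levels were read by TaqMan qRT-PCR on Fluidigm arrays after 48 h chemical exposure of human HepaRG cells, with housekeeping-gene normalisation. Eight half-log concentrations up to 100 uM in 0.5% DMSO were tested in duplicate.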

Read-out in test [20]: CYP2E1 (gene 1571)
As to the kind of experiment: LTEA_HepaRG_CYP2E1: Life Technologies and Expression Analysis (LTEA) Assay for CYP2E1 using HepaRG (AID 2283485). The gist of the method:
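CYP2E1 transcript measured by Fluidigm qRT-PCR against three housekeeping genes in human HepaRG cells treated 48 h (top 100 uM, half-log steps, 0.5% DMSO vehicle). Gain or loss fitted relative to DMSO baseline.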

The structures appear in SMILES notation. The source made the active and inactive calls. The calls were made as follows: active = hit-call score of the fitted dose curve at least 0.9, where 1 is the maximum; inactive = score below 0.9.

Caspase-3 (Homo sapiens), sequence (P42574 whole entry, looked up): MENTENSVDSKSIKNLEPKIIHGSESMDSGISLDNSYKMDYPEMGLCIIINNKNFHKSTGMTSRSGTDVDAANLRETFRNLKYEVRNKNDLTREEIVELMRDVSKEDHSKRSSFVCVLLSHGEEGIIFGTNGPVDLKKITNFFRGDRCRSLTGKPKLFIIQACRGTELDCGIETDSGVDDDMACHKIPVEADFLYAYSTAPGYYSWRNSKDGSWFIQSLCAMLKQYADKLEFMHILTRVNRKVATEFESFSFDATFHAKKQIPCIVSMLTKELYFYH
Cytochrome P450 3A7 (Homo sapiens), sequence (P24462 whole entry, looked up): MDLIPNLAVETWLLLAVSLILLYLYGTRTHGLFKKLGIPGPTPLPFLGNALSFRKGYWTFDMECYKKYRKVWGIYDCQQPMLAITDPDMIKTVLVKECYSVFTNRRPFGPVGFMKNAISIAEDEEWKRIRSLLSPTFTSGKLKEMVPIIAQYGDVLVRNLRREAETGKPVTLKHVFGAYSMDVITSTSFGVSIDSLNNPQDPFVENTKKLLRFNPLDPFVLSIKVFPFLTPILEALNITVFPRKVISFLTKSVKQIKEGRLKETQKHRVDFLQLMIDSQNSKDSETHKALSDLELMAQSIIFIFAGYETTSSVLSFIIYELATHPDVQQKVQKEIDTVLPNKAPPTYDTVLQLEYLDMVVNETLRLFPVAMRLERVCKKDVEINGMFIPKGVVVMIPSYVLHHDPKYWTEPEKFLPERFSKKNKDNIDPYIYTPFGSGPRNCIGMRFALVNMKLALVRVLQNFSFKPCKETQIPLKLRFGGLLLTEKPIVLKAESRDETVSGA
Apoptosis regulator Bcl-2 (Homo sapiens), sequence (P10415 whole entry, looked up): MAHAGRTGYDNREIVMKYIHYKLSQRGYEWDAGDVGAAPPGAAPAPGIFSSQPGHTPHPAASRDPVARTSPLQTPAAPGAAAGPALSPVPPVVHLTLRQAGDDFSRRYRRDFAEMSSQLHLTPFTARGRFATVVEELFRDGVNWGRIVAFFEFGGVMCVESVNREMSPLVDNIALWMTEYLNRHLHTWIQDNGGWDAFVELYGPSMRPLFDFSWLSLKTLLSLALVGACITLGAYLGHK
Cytochrome P450 2C19 (Homo sapiens), sequence (P33261 whole entry, looked up): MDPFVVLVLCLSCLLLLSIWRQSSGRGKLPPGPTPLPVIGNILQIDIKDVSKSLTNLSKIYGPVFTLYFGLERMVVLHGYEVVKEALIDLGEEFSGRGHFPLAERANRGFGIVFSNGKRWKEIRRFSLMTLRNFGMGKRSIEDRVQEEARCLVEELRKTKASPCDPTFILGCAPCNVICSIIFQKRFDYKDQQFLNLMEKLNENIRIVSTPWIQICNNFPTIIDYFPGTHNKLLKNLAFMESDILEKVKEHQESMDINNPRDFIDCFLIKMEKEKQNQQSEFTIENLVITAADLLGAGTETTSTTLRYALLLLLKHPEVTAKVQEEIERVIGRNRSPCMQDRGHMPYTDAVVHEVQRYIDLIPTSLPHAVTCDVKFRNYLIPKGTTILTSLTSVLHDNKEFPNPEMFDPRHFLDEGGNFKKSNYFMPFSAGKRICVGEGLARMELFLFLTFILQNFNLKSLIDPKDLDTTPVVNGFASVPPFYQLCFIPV
Cytochrome P450 3A4 (Homo sapiens), sequence (P08684 whole entry, looked up): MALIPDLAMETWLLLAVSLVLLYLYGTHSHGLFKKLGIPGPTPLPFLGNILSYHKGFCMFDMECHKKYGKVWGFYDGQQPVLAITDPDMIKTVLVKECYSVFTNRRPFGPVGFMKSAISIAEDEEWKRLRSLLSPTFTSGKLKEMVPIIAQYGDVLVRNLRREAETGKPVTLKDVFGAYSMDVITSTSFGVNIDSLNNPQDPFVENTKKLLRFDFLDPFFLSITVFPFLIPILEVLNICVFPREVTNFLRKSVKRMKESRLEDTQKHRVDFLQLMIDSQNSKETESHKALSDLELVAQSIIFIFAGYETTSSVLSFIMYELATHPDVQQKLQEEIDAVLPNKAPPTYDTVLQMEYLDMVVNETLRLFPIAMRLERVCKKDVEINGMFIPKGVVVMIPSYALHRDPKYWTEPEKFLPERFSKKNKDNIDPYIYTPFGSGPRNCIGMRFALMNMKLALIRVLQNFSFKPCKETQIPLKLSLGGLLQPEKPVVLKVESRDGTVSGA

`C1=Cc2cccc3cccc1c23`: the compound was classed as inactive in [1], in [2], in test [3], in [4], in test [5] and in test [6]. In addition, the result in test [8], in test [10], in test [11], in test [12], in test [13] and in test [14] was inactive. In addition, the compound was called inactive in [15], in [16], in [17], in test [18] and in [19]. Further, the AC50 in test [7] is 24.9 µM (active); in test [9], 37.8 µM (active).
In the case of `O=[N+]([O-])c1ccc(Oc2ccc(Cl)cc2Cl)cc1`, the compound was called inactive in test [1], in [2], in test [3], in test [4], in [5] and in test [6]. Moreover, the result in test [8], in [11], in [12], in [13], in [16] and in [18] was inactive. Also, the AC50 in test [7] was 27.2 µM (active); in [9], 12.8 µM (active); in test [10] it was 12.4 µM (active); in test [20] it was 58 µM (active); in [15], 50 µM (active); in test [19] it was 2.45 µM (active).
Turning to `Cc1ccc(N=C=O)cc1N=C=O`, the result in [1], in [2], in test [4], in test [5], in test [6] and in test [7] was inactive. The outcome in test [8], in test [9], in test [10], in test [14], in [16] and in [18] was inactive. In [19], the outcome was inactive. For the same compound, the AC50 was 23.6 µM (active) in [3]; 50 µM (active) in test [12]; 31.1 µM (active) in [20]; 20.8 µM (active) in test [13]; 13.3 µM (active) in test [15]; 50 µM (active) in [17].
